# Measured values as given in PubChem BioAssay (NCI).
# Values joined by “and” are separate entries in the source; they are usually repeats but may differ in a detail not shown here. Identical values can stand only once. This is part of a sample that, as a whole, favours compounds with a hit. Of some 83,000 tested, about 20% had one in any assay.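 Results are percent growth after 48 hours of single-concentration exposure. 100 means growth as in untreated cells, lower positive values show inhibition; negative values down to -100 show cell death.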 Active and inactive are the calls of the source. Rule for the calls: active = growth percent below 10; inactive = the rest.
# Assays:
# Assay in all cases: NCI-60 one-dose screen, 48 h (100 = growth as untreated, 0 = no growth, -100 = all killed)
# Conditions in all cases: 10 µM unless noted
# SR leukemia = tested on: SR leukemia
# RPMI-8226 leukemia = tested on: RPMI-8226 leukemia
# OVCAR-8 ovarian = tested on: OVCAR-8 ovarian
# OVCAR-5 ovarian = tested on: OVCAR-5 ovarian
# OVCAR-4 ovarian = tested on: OVCAR-4 ovarian
# SK-OV-3 ovarian = tested on: SK-OV-3 ovarian
# IGROV1 ovarian = tested on: IGROV1 ovarian
# OVCAR-3 ovarian = tested on: OVCAR-3 ovarian
# HS 578T breast = tested on: HS 578T breast
# NCI/ADR-RES ovarian = tested on: NCI/ADR-RES ovarian
# T-47D breast = tested on: T-47D breast
# BT-549 breast = tested on: BT-549 breast
# MDA-MB-435 melanoma = tested on: MDA-MB-435 melanoma
# SW-620 colon = tested on: SW-620 colon
# MCF7 breast = tested on: MCF7 breast
# HCT-116 colon = tested on: HCT-116 colon
# HCC-2998 colon = tested on: HCC-2998 colon
# KM12 colon = tested on: KM12 colon
SMILES,growth (SR leukemia),growth (RPMI-8226 leukemia),growth (OVCAR-8 ovarian),growth (OVCAR-5 ovarian),growth (OVCAR-4 ovarian),growth (SK-OV-3 ovarian),growth (IGROV1 ovarian),growth (OVCAR-3 ovarian),growth (HS 578T breast),growth (NCI/ADR-RES ovarian),growth (T-47D breast),growth (BT-549 breast),growth (MDA-MB-435 melanoma),growth (SW-620 colon),growth (MCF7 breast),growth (HCT-116 colon),growth (HCC-2998 colon),growth (KM12 colon)
O=C1C=C(Nc2ccccc2)c2ccccc2C1=O,84.5% (inactive),52.7% (inactive) and 87.3% (inactive),31.7% (inactive) and 94.3% (inactive),90.2% (inactive) and 109% (inactive),44.4% (inactive) and 82.5% (inactive),108% (inactive) and 90.9% (inactive),65.5% (inactive) and 85.3% (inactive),6.63% (active) and 35.4% (inactive),94.8% (inactive) and 88.6% (inactive),25.1% (inactive) and 91.4% (inactive),77.2% (inactive) and 102% (inactive),84.3% (inactive) and 100% (inactive),-88% (active) and 99% (inactive),31.5% (inactive) and 94% (inactive),12.9% (inactive) and 78.4% (inactive),6.58% (active) and 92.8% (inactive),54.3% (inactive) and 90.5% (inactive),65.6% (inactive) and 84.4% (inactive)
O=c1[nH]cnc2c1ncn2C1OC(CO)C(O)C1O (stereo not drawn),106% (inactive) and 83.5% (inactive) and 88.4% (inactive),101% (inactive) and 93.6% (inactive) and 96.5% (inactive),106% (inactive) and 100% (inactive) and 103% (inactive),116% (inactive) and 114% (inactive) and 96.5% (inactive),126% (inactive) and 118% (inactive) and 117% (inactive),95.7% (inactive) and 104% (inactive) and 105% (inactive),,113% (inactive) and 111% (inactive) and 107% (inactive),109% (inactive) and 110% (inactive) and 91.9% (inactive),99.5% (inactive) and 105% (inactive) and 102% (inactive),103% (inactive) and 107% (inactive) and 90.2% (inactive),103% (inactive) and 123% (inactive) and 109% (inactive),121% (inactive) and 98.7% (inactive) and 90.2% (inactive),107% (inactive) and 113% (inactive) and 89.7% (inactive),100% (inactive) and 96.8% (inactive) and 95.6% (inactive),102% (inactive) and 116% (inactive) and 92.9% (inactive),102% (inactive) and 113% (inactive) and 127% (inactive),111% (inactive) and 109% (inactive)
CC(C)NCC(O)c1ccc(O)c(O)c1 (stereo not drawn),87.9% (inactive) and 95.3% (inactive),96.6% (inactive) and 99.6% (inactive),94.8% (inactive) and 131% (inactive) and 91.7% (inactive),89.2% (inactive) and 92.6% (inactive) and 86.9% (inactive),107% (inactive) and 110% (inactive) and 97.1% (inactive),95.5% (inactive) and 94.9% (inactive) and 102% (inactive),,113% (inactive) and 102% (inactive) and 108% (inactive),112% (inactive) and 96.6% (inactive) and 109% (inactive),96.3% (inactive) and 102% (inactive) and 93.8% (inactive),98% (inactive) and 90.5% (inactive) and 102% (inactive),84.7% (inactive) and 79.9% (inactive) and 84% (inactive),,104% (inactive) and 107% (inactive) and 93% (inactive),100% (inactive) and 85.1% (inactive) and 109% (inactive),100% (inactive) and 93.3% (inactive) and 71.7% (inactive),105% (inactive) and 117% (inactive) and 108% (inactive),106% (inactive) and 105% (inactive)
Nc1cc(N)c(N)cc1N,-7.21% (active),89.7% (inactive),63.3% (inactive),-9.01% (active),25.3% (inactive),98.4% (inactive),47.6% (inactive),-55.1% (active),67.7% (inactive),59.6% (inactive),81.7% (inactive),85.4% (inactive),-73.8% (active),7.1% (active),-49.2% (active),0.84% (active),101% (inactive),80.1% (inactive)
CCCCOc1ccc(Nc2cc(Cl)ccc2C(=O)O)cn1,96.1% (inactive),57.8% (inactive) and 93.2% (inactive),111% (inactive) and 94.6% (inactive),110% (inactive) and 101% (inactive),92.4% (inactive),108% (inactive),42.5% (inactive) and 104% (inactive),111% (inactive) and 106% (inactive),95.3% (inactive) and 99.2% (inactive),90.4% (inactive) and 97.4% (inactive),92.6% (inactive) and 92.3% (inactive),101% (inactive) and 100% (inactive),105% (inactive) and 107% (inactive),103% (inactive) and 101% (inactive),99.5% (inactive) and 107% (inactive),93.7% (inactive) and 92.4% (inactive),95.4% (inactive),118% (inactive) and 103% (inactive)
CN1CNC(=O)NC1,106% (inactive) and 79.6% (inactive),113% (inactive) and 104% (inactive),106% (inactive) and 98.6% (inactive),112% (inactive) and 111% (inactive),119% (inactive) and 112% (inactive),112% (inactive) and 105% (inactive),137% (inactive) and 97.8% (inactive),112% (inactive) and 107% (inactive),109% (inactive) and 96.5% (inactive),109% (inactive) and 103% (inactive),112% (inactive) and 100% (inactive),97.8% (inactive) and 112% (inactive),,105% (inactive) and 104% (inactive),109% (inactive) and 96.4% (inactive),105% (inactive),113% (inactive) and 102% (inactive),117% (inactive) and 105% (inactive)
CC(C)C(C)(C)c1ccc(O)cc1,97.8% (inactive),105% (inactive),106% (inactive),106% (inactive),108% (inactive),107% (inactive),111% (inactive),105% (inactive),114% (inactive),113% (inactive),101% (inactive),110% (inactive),,101% (inactive),109% (inactive),,114% (inactive),107% (inactive)
CCN(CCNS(C)(=O)=O)c1ccc(N)c(C)c1,94.9% (inactive),59.9% (inactive) and 110% (inactive),78.1% (inactive) and 97.5% (inactive),115% (inactive) and 109% (inactive),69.6% (inactive) and 102% (inactive),98.6% (inactive) and 96% (inactive),70.3% (inactive) and 68.9% (inactive),25.5% (inactive) and 77.8% (inactive),115% (inactive) and 103% (inactive),90.2% (inactive) and 96.9% (inactive),1.47% (active) and 56.8% (inactive),73.8% (inactive) and 102% (inactive),,21.6% (inactive) and -27.2% (active),20.6% (inactive) and 72.8% (inactive),-52.9% (active) and 43.1% (inactive),103% (inactive) and 102% (inactive),103% (inactive)
c1ccc2c(c1)OC1OC2Oc2ccccc21,76.1% (inactive),106% (inactive),104% (inactive),103% (inactive),105% (inactive),102% (inactive),,101% (inactive),92.9% (inactive),95.7% (inactive),100% (inactive),93.2% (inactive),,96.9% (inactive),107% (inactive),113% (inactive),105% (inactive),87.3% (inactive)
CC(C)(O)C(=O)O,119% (inactive),103% (inactive),109% (inactive),99.7% (inactive),105% (inactive),97.9% (inactive),101% (inactive),109% (inactive),102% (inactive),111% (inactive),100% (inactive),103% (inactive),,110% (inactive),93.8% (inactive),,119% (inactive),107% (inactive)
O=C1CSC2=NCCN12,98.3% (inactive) and 49.5% (inactive),101% (inactive) and 90.7% (inactive),96.4% (inactive) and 107% (inactive),116% (inactive) and 96.7% (inactive),93.9% (inactive) and 94.2% (inactive),105% (inactive) and 124% (inactive),106% (inactive) and 101% (inactive),102% (inactive) and 122% (inactive),88.1% (inactive) and 92.9% (inactive),94.9% (inactive) and 102% (inactive),111% (inactive),131% (inactive),,92% (inactive) and 93.4% (inactive),92.7% (inactive) and 81.6% (inactive),,96.9% (inactive) and 107% (inactive),89.8% (inactive) and 123% (inactive)
O=CN1CCCCC1,119% (inactive),177% (inactive),117% (inactive),104% (inactive),108% (inactive),113% (inactive),,112% (inactive),114% (inactive),103% (inactive),109% (inactive),97.3% (inactive),107% (inactive),102% (inactive),97.6% (inactive),104% (inactive),105% (inactive),100% (inactive)
CC(=O)OCC1OC(OC(C)=O)C(OC(C)=O)C(OC(C)=O)C1OC(C)=O (stereo not drawn),98.1% (inactive) and 93.6% (inactive),100% (inactive) and 103% (inactive),97.5% (inactive) and 99.7% (inactive),101% (inactive) and 112% (inactive),97% (inactive) and 104% (inactive),102% (inactive) and 106% (inactive),,110% (inactive) and 107% (inactive),132% (inactive) and 101% (inactive),100% (inactive) and 107% (inactive),97.7% (inactive) and 101% (inactive),96.3% (inactive) and 103% (inactive),105% (inactive) and 107% (inactive),102% (inactive) and 105% (inactive),99.8% (inactive) and 91.9% (inactive),,111% (inactive) and 101% (inactive),109% (inactive) and 100% (inactive)
